# Test results from PubChem BioAssay (EPA / NIEHS).
# Values joined by “and” are separate entries in the source; they are usually repeats but may differ in a detail not shown here. Identical values can stand only once. Records with an inconclusive call do not appear. Active and inactive are the calls of the source. The calls were made as follows, unless noted: active = hit-call score of the fitted dose curve at least 0.9, where 1 is the maximum; inactive = score below 0.9.
# Assays:
# [1] = molecular target: Estrogen receptor (Homo sapiens) (UniProt P03372); assay: CCTE_Deisenroth_AIME_96WELL_LUC_Active: CCTE's 96-well Estrogen Receptor Transactivation Assay with AIME metabolic competence (ERTA luciferase; metabolism positive), Deisenroth Lab (AID 2284023; active = hit-call score of the fitted dose curve at least 0.9, where 1 is the maximum)
# Estrogen receptor (Homo sapiens), sequence (P03372 whole entry, looked up): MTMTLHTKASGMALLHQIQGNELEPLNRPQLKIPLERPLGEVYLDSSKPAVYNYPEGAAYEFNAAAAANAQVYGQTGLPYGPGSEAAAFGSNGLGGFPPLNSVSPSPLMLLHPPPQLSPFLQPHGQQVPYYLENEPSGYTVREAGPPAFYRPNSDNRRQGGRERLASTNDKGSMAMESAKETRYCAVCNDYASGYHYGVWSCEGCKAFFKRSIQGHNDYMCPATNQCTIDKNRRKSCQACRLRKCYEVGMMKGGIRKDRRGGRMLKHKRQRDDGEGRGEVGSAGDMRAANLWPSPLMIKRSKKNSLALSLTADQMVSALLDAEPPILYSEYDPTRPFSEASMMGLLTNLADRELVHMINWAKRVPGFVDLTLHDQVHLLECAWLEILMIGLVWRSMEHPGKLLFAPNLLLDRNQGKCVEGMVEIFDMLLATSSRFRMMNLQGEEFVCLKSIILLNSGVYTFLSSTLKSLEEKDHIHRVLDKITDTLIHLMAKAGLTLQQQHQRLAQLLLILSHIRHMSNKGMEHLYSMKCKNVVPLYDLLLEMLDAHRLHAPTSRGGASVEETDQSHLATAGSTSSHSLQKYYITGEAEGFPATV
# Procedure, shortened: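 Metabolism-positive mode: induced rat hepatic S9 in alginate microspheres conditions test solutions (0.002 - 200 uM, 10 points) for 2 hours. VM7Luc4E2 ER luciferase reporter cells then exposed 24 h; positive-direction fit against 17beta-estradiol, n=4 typical.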
# [2] = molecular target: Estrogen receptor (Homo sapiens) (UniProt P03372); assay: CCTE_Deisenroth_AIME_96WELL_LUC_Inactive: CCTE's 96-well Estrogen Receptor Transactivation Assay without AIME metabolic competence (ERTA luciferase; metabolism negative), Deisenroth Lab (AID 2284025; active = hit-call score of the fitted dose curve at least 0.9, where 1 is the maximum)
# Method: CCTE_Deisenroth_AIME_96WELL (AIME metabolism assay) is a cell-based, single-readout assay that uses VM7Luc4E2, a human mammary gland/breast cell line, with measurements taken at 24 hour after chemical dosing in a 96-well plate.CCTE_Deisenroth_AIME_96WELL_LUC_Inactive is one of four assay components measured or calculated from the CCTE_Deisenroth_AIME_96WELL assay. It is designed to make measurements of luciferase induction, a form of inducible reporter, as detected with bioluminescence signals by luciferase-coupled ATP quantitation technology.CCTE_Deisenroth_AIME_96WELL_LUC_Inactive is a component of the CCTE_Deisenroth_AIME_96WELL assay that measures the effect of retroftting the VM7Luc ERTA assay with the Alginate Immobolization of Metabolic Enzymes (AIME) metabolism method. AIME is optimized to impart phase I hepatic metabolism using phenobarbital/beta-naphthoflavone induced hepatic S9 from male Sprague Dawley rats. Parent chemicals are incubated for 2 hours in the AIME assay prior to transfer to the VM7Luc ERTA assay plate. […] This endpoint evaluates reporter induction in metabolism negative mode. […] This assay endpoint, CCTE_Deisenroth_AIME_96WELL_LUC_Inactive, was analyzed in the positive analysis fitting direction relative to 17beta-estradiol as the positive control in the ERTA assay. […]
# [3] = CCTE_Deisenroth_AIME_96WELL_CTox_Active: Cytotoxicity Assessment (CTOX) in CCTE's 96-well Estrogen Receptor Transactivation Assay with AIME metabolic competence (metabolism positive), Deisenroth Lab (AID 2284028; active = hit-call score of the fitted dose curve at least 0.9, where 1 is the maximum)
# Procedure, shortened: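 Cytotoxicity in VM7Luc4E2 breast cells after 24 h exposure to medium from a 2 h metabolic pre-incubation with induced rat hepatic S9 in alginate microspheres; fluorescent live-cell protease readout, 10-point series 0.002–200 uM, n=4.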
# [4] = CCTE_Deisenroth_AIME_96WELL_CTox_Inactive: Cytotoxicity Assessment (CTOX) in CCTE's 96-well Estrogen Receptor Transactivation Assay without AIME metabolic competence (metabolism negative), Deisenroth Lab (AID 2284029; active = hit-call score of the fitted dose curve at least 0.9, where 1 is the maximum)
# Method: CCTE_Deisenroth_AIME_96WELL (AIME metabolism assay) is a cell-based, single-readout assay that uses VM7Luc4E2, a human mammary gland/breast cell line, with measurements taken at 24 hour after chemical dosing in a 96-well plate.CCTE_Deisenroth_AIME_96WELL_CTox_Inactive is one of four assay components measured or calculated from the CCTE_Deisenroth_AIME_96WELL assay. It is designed to make measurements of a protease substrate, a type of viability indicator, as detected with substrate cleavage to a fluorescent probe in living cells.CCTE_Deisenroth_AIME_96WELL_CTox_Inactive is a component of the CCTE_Deisenroth_AIME_96WELL assay that measures the effect of retroftting the VM7Luc ERTA assay with the Alginate Immobolization of Metabolic Enzymes (AIME) metabolism method. AIME is optimized to impart phase I hepatic metabolism using phenobarbital/beta-naphthoflavone induced hepatic S9 from male Sprague Dawley rats. Parent chemicals are incubated for 2 hours in the AIME assay prior to transfer to the VM7Luc ERTA assay plate. […] This endpoint evaluates cytotoxicity in metabolism negative mode. Using a type of flourescent probe in VM7Luc cells, loss-of-signal activity can be used to understand loss of viability. This assay endpoint, CCTE_Deisenroth_AIME_96WELL_CTox_Inactive, was analyzed with bidirectional fitting in the ERTA assay. […]
# [5] = molecular target: Estrogen receptor (Homo sapiens) (UniProt P03372); assay: CCTE_Deisenroth_AIME_384WELL_LUC_Active: CCTE's 384-well Estrogen Receptor Transactivation Assay with AIME metabolic competence (ERTA luciferase; metabolism positive), Deisenroth Lab (AID 2284030; active = hit-call score of the fitted dose curve at least 0.9, where 1 is the maximum)
# Procedure, shortened: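 Readout: bioluminescent luciferase induction in VM7Luc4E2 cells 24 hour after receiving medium from a 2 h rat hepatic S9 (induced, alginate microsphere) metabolism step. Concentrations 0.002 - 200 uM; activity scaled to 17beta-estradiol positive control.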
# [6] = CCTE_Shafer_MEA_dev_firing_rate_mean: CCTE's Neural Network Formation Assay for Mean Firing Rate, Shafer Lab (AID 2284031);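 also: AUC of well mean spike rate recorded on DIV 5 7 9 and 12; curve fitted for loss of firing so AC50 reflects decreased mean firing rate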
# Procedure, shortened: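 Spike frequency (spikes/recording length, averaged over active electrodes) was recorded on days 5, 7, 9 and 12 and collapsed to AUC; rat cortical cultures received compound continuously over 12 days of network development.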
# [7] = CCTE_Shafer_MEA_acute_network_burst_percentage: CCTE's Neural Acute Assay for Percentage of Network Bursts, Shafer Lab (AID 2284022);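 also: curves fitted for loss so actives lower network burst percentage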;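 as to outcome: rat primary cortical neuron networks on multiwell MEA recorded 40 min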
# Procedure, shortened: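 Rat cortical cultures, DIV 13/15; 20 min equilibration, 40 min baseline, compound 0.03-40 uM, 40 min recording, 37 C. Spikes: 300-5000 Hz band-pass, threshold 8x rms noise. Readout: % change in network-burst spike fraction; loss direction vs DMSO.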
# [8] = CCTE_Shafer_MEA_acute_cross_correlation_area: CCTE's Neural Acute Assay for Area of Cross Correlation, Shafer Lab (AID 2284024);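 also: rat primary cortical neuron networks on 48-well MEA at DIV 13 or 15 with 40 min exposure; area under pooled inter-electrode spike cross-correlation near zero lag as percent change from own baseline; curves fitted for loss of cross-correlation area so actives lower synchrony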
# Procedure, shortened: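 Rat cortical cultures, DIV 13/15, MEA; spikes detected at 8x rms noise (300-5000 Hz band-pass). Compound 0.03-40 uM, ≥3 wells each. Readout: % change in pooled inter-electrode cross-correlation area vs own baseline; DMSO negative control.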
# [9] = CCTE_Shafer_MEA_acute_synchrony_index: CCTE's Neural Acute Assay for Synchrony, Shafer Lab (AID 2284027);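 also: network synchrony index of spontaneous spiking in primary rat cortical neurons on MEAs; fitted for loss of signal so actives lower synchrony relative to DMSO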
# Procedure, shortened: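 The synchrony index is taken as percent change per well between a 40 min baseline and a 40 min recording with compound (0.03–40 uM), at 37C. Rat cortical cultures on multiwell MEAs at DIV 13 or 15, spike threshold 8× rms noise.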
# [10] = CCTE_Shafer_MEA_acute_cross_correlation_HWHM: CCTE's Neural Acute Assay for Cross Correlation at Half Width at Half Maximum, Shafer Lab (AID 2284026);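 also: percent change per well from pre-dose baseline in spike cross-correlogram half width; hits are a decrease in cross-correlogram half width relative to DMSO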;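 as to outcome: spontaneous network firing of rat primary cortical neurons on multiwell microelectrode arrays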
# Procedure, shortened: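 Read-out: half width at half maximum of action-potential cross-correlogram, percent change versus pre-treatment baseline, fitted in loss direction against DMSO. Rat cortical cultures, DIV 13 or 15, dosed 0.03-40 uM, 40-min recordings at 37 C.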
structure (smiles),measurement,setting,value
CCN(CC)C(=S)SSC(=S)N(CC)CC,outcome,[1],inactive
same,outcome,[2],inactive
same,outcome,[3],inactive
same,outcome,[4],inactive
same,outcome,[5],inactive
same,AC50,[6],98.7 nM (active) and 42.1 nM (active)
CCCCCCCC1CCC(=O)O1 (stereo not drawn),outcome,[7],inactive
same,outcome,[8],inactive
same,outcome,[9],inactive
CCCc1ccccc1,outcome,[7],inactive
same,outcome,[8],inactive
same,outcome,[10],inactive
same,outcome,[9],inactive
same,outcome,[5],inactive
CCOC(N)=O,outcome,[5],inactive
CC(C)C(=O)Nc1ccc([N+](=O)[O-])c(C(F)(F)F)c1,AC50,[7],34.4 µM (active)
same,outcome,[8],inactive
same,AC50,[10],5.73 µM (active)
same,outcome,[9],inactive
Cc1ncc([C@@H](CCCCCCc2ccc3c(n2)NCCC3)CC(=O)O)cn1,outcome,[7],inactive
same,outcome,[8],inactive
same,outcome,[10],inactive
same,outcome,[9],inactive
COc1cc(C(C)C)c2c(c1)S(=O)(=O)N(COc1cc(=O)n3cccc(OCCN4CCCCC4)c3n1)C2=O,outcome,[7],inactive
same,outcome,[8],inactive
same,AC50,[10],7.59 µM (active)
same,AC50,[9],7.39 µM (active)
CCn1nc(C)c2c1C(=O)NCC(c1ccc(O)cc1)=N2,outcome,[5],inactive
O=S(=O)(O)c1ccc(N=Nc2c(O)ccc3cc(S(=O)(=O)O)ccc23)cc1,outcome,[7],inactive
same,outcome,[8],inactive
same,outcome,[10],inactive
same,outcome,[9],inactive
c1ccc(C(O[C@@H]2CCCN(CCc3ccc4c(c3)OCO4)C2)c2ccccc2)cc1,outcome,[7],inactive
same,outcome,[8],inactive
same,outcome,[10],inactive
same,outcome,[9],inactive
same,AC50,[5],29.1 µM (active)
OCc1ccccc1,outcome,[7],inactive
same,outcome,[8],inactive
same,outcome,[10],inactive
same,outcome,[9],inactive
same,outcome,[5],inactive
O=C1CN(N=Cc2ccc([N+](=O)[O-])o2)C(=O)N1,outcome,[5],inactive
